Active and inactive are the calls of the source.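 Rule for the calls, unless noted: active = inhibition above 20% together with a positive visual image hit; inconclusive = visual image hit but inhibition not above 20%; inactive = no visual image hit.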
Key:
[1] = inhibitors of TNFa-induced NFkB p65 translocation, primary screen, imaging, HUVEC, MLSMR starter and 10KST1 sets (AID 438); conditions: HUVEC TNFa-induced p65 nuclear translocation; cell count: measured here: nuclei count (cytotoxicity indicator), at 2.08 µM; inhibition: at 2 µM, stronger effect = higher value, 0% TNFa-plus-vehicle, 100% no-TNFa wells;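 note: compound added about 3h40 before a 20 min TNFalpha stimulation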;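 for inhibition: signal is the nuclear over cytoplasmic p65 intensity ratio per well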
[2] = inhibitors of mutant huntingtin aggregation, primary screen, imaging, exon1htt(103Q)mCFP cells, high-content imaging (AID 483;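 active = visual image review flags a hit and inhibition of aggregation exceeds 20%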;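 note: compound exposure lasted 3 days before fixation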;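 for nuclei count: percent of the per-plate median nuclei count of sample wells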); conditions: exon1htt(103Q)mCFP cell line, aggregate imaging, at 2 µM; inhibition of aggregation: stronger effect = higher value; nuclei count: measured here: cell count, toxicity
[3] = inhibitors of E-selectin induction by TNFa, primary screen, imaging, HUVEC, immunofluorescence, MLSMR starter and 10KST1 sets (AID 487;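 active = visually confirmed hit in the image check and inhibition above 20%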;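 for inhibition: signal is fraction of cell area covered by stained E-selectin grains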;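 for nuclei count: 100% = median nuclei count of all wells on the same plate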); conditions: HUVEC TNFalpha-induced E-selectin immunofluorescence imaging, at 2 µM; inhibition: stronger effect = higher value; nuclei count: measured here: cell number, toxicity
[4] = target: Voltage-gated potassium channel subunit beta-2 (Rattus norvegicus) (UniProt P62483); test: KvBeta enzyme negative modulators, primary screen, biochemical, NADPH fluorescence (AID 622;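 active = fluorescence slope higher than the sample average by over 3 SD, cut at about -0.22 in these data, passing the limit was not always enough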;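 note: slope of raw intensity against log time taken from 70 to 1610 s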); conditions: recombinant KvBeta, 4-cyanobenzaldehyde reduction, at 10 µM, stronger effect = higher value
[5] = target: Voltage-gated potassium channel subunit beta-2 (Rattus norvegicus) (UniProt P62483); test: KvBeta positive modulators, primary screen, biochemical, NADPH fluorescence (AID 623;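 active = NADPH fluorescence slope more negative than the mean of all samples by about 3 SD, 99.7% confidence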;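 note: fluorescence intensity change per second fitted from 20 to 320 s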); conditions: Recombinant KvBeta, NADPH fluorescence decrease slope, 10 min; at 10 µM; stronger effect = lower value
[6] = target: Alpha-2C adrenergic receptor (Homo sapiens) (UniProt P18825); test: modulators of alpha2C/GIRK thallium flux, primary screen, cell-based, HEK293 alpha2C/GIRK1/2 (AID 624;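 active = fluorescence slope after compound addition differing from the mean of all screened samples at 99.7% confidence, in either direction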;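 note: slope of fluorescence ratio to pre-addition baseline per second over 15 to 24 s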); conditions: thallium flux BTC fluorescence, at 10 µM, actives lie on both sides
[7] = inhibitors of Sendai virus-induced IRF3 signaling, primary screen, TLR/RLR signaling modifier project, cell-based, Sendai virus stimulus, luciferase, 10K MLSCN set (AID 602276;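 active = inhibition at or above 50% at 10 µM; inactive = inhibition below 50%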;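 note: firefly luciferase from ISG56 promoter only with Renilla not read in this screen; 0% = Sendai virus plus DMSO and 100% = medium plus DMSO without virus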); conditions: HEK293 RL24 IRF3 luciferase reporter, at 10 µM, stronger effect = higher value
[8] = inhibitors of poly I:C-induced TLR3 signaling, primary screen, cell-based, poly I:C stimulus, luciferase, 10K MLSCN set (AID 602277;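 active = inhibition of the reporter signal at or above 50%; inactive = inhibition below 50%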); conditions: HEK293-TLR3 RL24 IRF3 luciferase reporter, at 10 µM, stronger effect = higher value

Chain of Voltage-gated potassium channel subunit beta-2 (Rattus norvegicus) (P62483 whole entry, looked up): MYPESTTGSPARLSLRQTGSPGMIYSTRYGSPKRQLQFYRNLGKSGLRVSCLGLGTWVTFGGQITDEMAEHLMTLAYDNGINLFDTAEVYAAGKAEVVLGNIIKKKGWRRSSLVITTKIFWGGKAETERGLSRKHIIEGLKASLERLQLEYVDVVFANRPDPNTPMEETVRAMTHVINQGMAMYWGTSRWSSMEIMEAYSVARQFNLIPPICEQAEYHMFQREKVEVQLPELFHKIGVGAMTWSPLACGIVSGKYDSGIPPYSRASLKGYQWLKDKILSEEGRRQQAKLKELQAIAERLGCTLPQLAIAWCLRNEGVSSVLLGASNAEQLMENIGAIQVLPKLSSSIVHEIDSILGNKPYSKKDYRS
Chain of Alpha-2C adrenergic receptor (Homo sapiens) (P18825 whole entry, looked up): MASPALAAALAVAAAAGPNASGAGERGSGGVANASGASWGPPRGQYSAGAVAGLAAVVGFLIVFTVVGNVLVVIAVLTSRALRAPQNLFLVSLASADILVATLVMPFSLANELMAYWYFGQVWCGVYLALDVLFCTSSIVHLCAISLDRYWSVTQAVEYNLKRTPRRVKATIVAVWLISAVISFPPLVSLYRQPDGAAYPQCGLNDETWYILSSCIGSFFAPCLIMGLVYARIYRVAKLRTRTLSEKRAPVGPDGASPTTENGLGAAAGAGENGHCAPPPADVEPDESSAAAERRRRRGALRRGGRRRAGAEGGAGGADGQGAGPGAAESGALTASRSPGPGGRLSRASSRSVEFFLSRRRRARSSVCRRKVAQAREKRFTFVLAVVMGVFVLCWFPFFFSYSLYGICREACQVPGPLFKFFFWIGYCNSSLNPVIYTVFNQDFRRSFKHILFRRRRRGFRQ

| SMILES | cell count [1] | inhibition [1] | inhibition of aggregation [2] | nuclei count [2] | inhibition [3] | nuclei count [3] | fluorescence slope [4] | NADPH fluorescence slope [5] | slope [6] | inhibition [7] | inhibition [8] |
| --- | --- | --- | --- | --- | --- | --- | --- | --- | --- | --- | --- |
| C=CCSC1=C(C#N)C(c2ccccc2Cl)CC(=O)N1 (stereo not drawn) | 407 | -6.5% (inactive) | 28.2% (inactive) | 74.3% | -59% (inactive) | 171% | -0.561 (inactive) | 5.8e-06 (inactive) | 0.0048 (inactive) | 25.7% (inactive) | 14.1% (inactive) |
| CS(=O)(=O)N1CCCC(C(=O)N2CCOCC2)C1 (stereo not drawn) | 683 | 1.2% (inactive) | 9.8% (inactive) | 92% | -142% (inactive) | 116% | -0.566 (inactive) | 6.2e-06 (inactive) | 0.00664 (inactive) | 11.5% (inactive) | 3.97% (inactive) |
| CCOC(=O)c1ccc2ncc(C(=O)OCC)c(NCCN(C)C)c2c1 | 770 | -3.3% (inactive) | -5.5% (inactive) | 94% | -63.4% (inactive) | 113% | -0.545 (inactive) | -3.1e-05 (inactive) | 0.00656 (inactive) | 10% (inactive) | 44% (inactive) |
| COc1ccc(NC(=O)C2CCCN(S(=O)(=O)c3cccc4cccnc34)C2)cc1OC (stereo not drawn) | 551 | -2.6% (inactive) | -0.5% (inactive) | 104% | -24.3% (inactive) | 109% | -0.559 (inactive) | 8e-06 (inactive) | 0.007 (inactive) | 14.2% (inactive) | 24.7% (inactive) |
| O=S(=O)(c1ccccc1)c1nc(-c2cccs2)oc1NCC1CCCO1 (stereo not drawn) | 566 | -1.8% (inactive) | 11.4% (inactive) | 108% | -17.9% (inactive) | 104% | -0.538 (inactive) | 5.1e-06 (inactive) | 0.00406 (inactive) | -17.6% (inactive) | -20.5% (inactive) |
| CC(C)Cn1c(CN2CCCCC2C)nc2c1c(=O)n(C)c(=O)n2C (stereo not drawn) | 693 | -10% (inactive) | 12.5% (inactive) | 93% | -25% (inactive) | 116% | -0.537 (inactive) | -1.5e-05 (inactive) | 0.00589 (inactive) | 2.69% (inactive) | 21.9% (inactive) |
| CCOC(=O)c1cnc(SC2CC(=O)N(c3ccc(OC)c(OC)c3)C2=O)nc1N (stereo not drawn) | 811 | -3.6% (inactive) | -0.6% (inactive) | 95.4% | -110% (inactive) | 135% | -0.531 (inactive) | 1.4e-05 (inactive) | 0.00718 (inactive) | -6.56% (inactive) | -2.72% (inactive) |
| CN(C)CCCN1C(=O)C(=O)/C(=C(/O)c2ccncc2)C1c1cccc(Br)c1 (stereo not drawn) | 245 | -2.8% (inactive) | -9.4% (inactive) | 94.1% | 1.2% (inactive) | 103% | -0.612 (inactive) | -7.1e-05 (inactive) | 0.00373 (inactive) | -6.87% (inactive) | -3.17% (inactive) |
| O=c1cnnc(NCc2ccccc2)[nH]1 | 696 | -11.2% (inactive) | 9.3% (inactive) | 99.5% | -32.9% (inactive) | 105% | -0.418 (inactive) | -2.6e-05 (inactive) | 0.00324 (inactive) | 1.13% (inactive) | 8.35% (inactive) |
| COC(=O)c1[nH]c2c(c1C)C(=O)CC(c1cc(OC)ccc1OC)C2 (stereo not drawn) | 546 | -4.2% (inactive) | 30.2% (inactive) | 81% | -36.2% (inactive) | 114% | -0.573 (inactive) | -1.2e-05 (inactive) | 0.00652 (inactive) | 38.3% (inactive) | 21.5% (inactive) |
| CCOC(=O)C1CCN(S(=O)(=O)c2cccc(-c3csc(C)n3)c2)CC1 | 234 | 4.4% (inactive) | 8.1% (inactive) | 97.1% | 32.4% (inactive) | 89% | -0.433 (inactive) | -0.000124 (inactive) | 0.0037 (inactive) | 14.1% (inactive) | 2.04% (inactive) |
| CCn1c2ccccc2c2cc(N)ccc21 | 705 | -34.5% (inactive) | 17.8% (inactive) | 91.5% | -37.7% (inactive) | 107% | -0.458 (inactive) | 5.8e-06 (inactive) | 0.00355 (inactive) | 8.66% (inactive) | 15.3% (inactive) |
| N#CC1=C(N)S[C@H](C(=O)C23CC4CC(CC(C4)C2)C3)[C@H]1c1ccncc1 | 297 | 2.4% (inactive) | -16.4% (inactive) | 105% | -10.8% (inactive) | 111% | -0.482 (inactive) | -1.6e-05 (inactive) | 0.0041 (inactive) | 11.9% (inactive) | 23.4% (inactive) |
| CCCCNC(=O)c1nc2ncc(Br)cn2n1 | 665 | 0% (inactive) | -12.4% (inactive) | 109% | 56.5% (inactive) | 81.1% | -0.442 (inactive) | -7.5e-05 (inactive) | 0.00578 (inactive) | 12.8% (inactive) | 22.4% (inactive) |
| COc1ccccc1OCCOCCn1cnc2ccccc2c1=O | 561 | -2.8% (inactive) | 24.9% (inactive) | 79.3% | 2.6% (inactive) | 94.4% | -0.488 (inactive) | -4.9e-05 (inactive) | 0.00575 (inactive) | 10.3% (inactive) | 12.5% (inactive) |
| COCCOC(=O)c1c(C)oc2ccc(NS(=O)(=O)c3ccc(F)cc3)cc12 | 381 | 2.5% (inactive) | 4.7% (inactive) | 123% | 30.2% (inactive) | 93% | -0.613 (inactive) | 2.2e-06 (inactive) | 0.00626 (inactive) | 14.6% (inactive) | 25.3% (inactive) |
| C=CCn1c(SCC(=O)NC2CCCCC2)nnc1-c1sc(N)nc1C | 639 | -7.3% (inactive) | -12.7% (inactive) | 101% | -100% (inactive) | 125% | -0.516 (inactive) | -3.2e-05 (inactive) | 0.00387 (inactive) | 16.9% (inactive) | 16.4% (inactive) |
| Fc1cccc2sc(N3CCOCC3)nc12 | 255 | -8.3% (inactive) | 16.8% (inactive) | 68.5% | 6.6% (inactive) | 51.7% | -0.387 (inactive) | -3.9e-05 (inactive) | 0.00353 (inactive) | -10.5% (inactive) | -45.8% (inactive) |
| Cc1cc(C)nc(N2CCC(C(=O)NC3CCCCCC3)CC2)n1 | 502 | -11.2% (inactive) | 25.2% (inactive) | 93.6% | 19.9% (inactive) | 90.5% | -0.508 (inactive) | 6.6e-06 (inactive) | 0.00535 (inactive) | 16.4% (inactive) | 16.2% (inactive) |
| COc1ccc(CNc2ccc(C(=O)O)cc2)cc1 | 511 | -28.3% (inactive) | -17.2% (inactive) | 116% | -61% (inactive) | 107% | -0.513 (inactive) | -3.9e-05 (inactive) | 0.00575 (inactive) | -4.3% (inactive) | -15.8% (inactive) |
| C1CCc2nnc(-c3nnc4n3CCCCC4)n2CC1 | 396 | 3% (inactive) | -5.5% (inactive) | 100% | -3.6% (inactive) | 105% | -0.344 (inactive) | -2.9e-05 (inactive) | 0.00555 (inactive) | 11.6% (inactive) | 10.3% (inactive) |
| Fc1ccc(NCc2nnc(SCc3nnc(-c4ccccc4)o3)n2CC2CCCO2)cc1 (stereo not drawn) | 571 | -9.7% (inactive) | -6% (inactive) | 56.6% | 14.2% (inactive) | 90.9% | -0.528 (inactive) | 3.2e-05 (inactive) | 0.00596 (inactive) | -28.3% (inactive) | -12.4% (inactive) |
| O=C(c1ccc(-c2ccccc2)cc1)N1CCC(C(=O)N2CCCC2)CC1 | 237 | -4.7% (inactive) | 0.5% (inactive) | 91.7% | -17.6% (inactive) | 101% | -0.388 (inactive) | -5.3e-05 (inactive) | 0.00472 (inactive) | 16% (inactive) | 8.25% (inactive) |
| CC(C)CC(c1nnnn1CC1CCCO1)N1CCN(Cc2ccc3c(c2)OCO3)CC1 (stereo not drawn) | 474 | 1% (inactive) | -18.9% (inactive) | 129% | -21.2% (inactive) | 111% | -0.472 (inactive) | -3.8e-05 (inactive) | 0.00652 (inactive) | -28.6% (inactive) | 25% (inactive) |
| NC(=O)CSc1cn(CCNC(=O)c2cccs2)c2ccccc12 | 604 | -1.4% (inactive) | 7% (inactive) | 84.8% | 19% (inactive) | 98.2% | -0.436 (inactive) | -4.5e-05 (inactive) | 0.00564 (inactive) | -2.46% (inactive) | 23.4% (inactive) |
| CC1(C)CC(=O)C(C=NCC2CCNCC2)=C(O)C1 | 249 | -2.1% (inactive) | 6.8% (inactive) | 74.8% | -10.9% (inactive) | 116% | -0.466 (inactive) | -4.9e-06 (inactive) | 0.00268 (inactive) | 3.67% (inactive) | 27.1% (inactive) |
| Cc1ccccc1Nc1nc(N)nc(CSCc2c(C)noc2C)n1 | 347 | -15.8% (inactive) | -2.4% (inactive) | 93.8% | -16.2% (inactive) | 117% | -0.361 (inactive) | -5.1e-05 (inactive) | 0.00597 (inactive) | -21.3% (inactive) | -33.2% (inactive) |
| COc1ccccc1NC(=O)c1ccc(COc2ccccc2OC)o1 | 596 | -15.7% (inactive) | -20% (inactive) | 132% | -77.6% (inactive) | 107% | -0.605 (inactive) | 2.4e-05 (inactive) | 0.00349 (inactive) | 12.4% (inactive) | 4.47% (inactive) |

From PubChem BioAssay
